Consider one compound from the supplement of paper PMC11732987, “Enantioselective OTUD7B fragment discovery through chemoproteomics screening and high-throughput optimisation” (Communications Chemistry, 2025).

Assay in all cases: log2 ratio of Biotin-Ahx-Ub-VS probe labelling (fragment/DMSO); higher = less target engagement (more negative = stronger competition), active = hit call of the paper (q ≤ 0.05, log2 ratio ≤ -1)
Common to all, as to details: compound concentration: 200 uM; treatment time: 3 h

One assay concerns the target T1, OTUD6B (UniProt Q8N6M0).
T1 sequence (whole entry): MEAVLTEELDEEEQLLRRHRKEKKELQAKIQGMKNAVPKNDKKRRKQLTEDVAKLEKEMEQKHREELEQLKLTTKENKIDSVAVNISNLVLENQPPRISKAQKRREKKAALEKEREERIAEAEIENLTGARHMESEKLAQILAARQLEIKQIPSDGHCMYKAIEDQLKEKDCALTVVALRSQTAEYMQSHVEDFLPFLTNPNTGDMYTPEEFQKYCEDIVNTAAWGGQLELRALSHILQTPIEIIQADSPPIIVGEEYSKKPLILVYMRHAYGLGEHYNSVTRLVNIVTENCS
An outline of the steps: (§1)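 HEK293T lysate in Tris/CHAPS/IGEPAL buffer with protease inhibitors (495 µg per sample) was given fragment at 200 µM or vehicle for 3 h, in triplicate. It then received Biotin-Ahx-Ub-VS at 0.5 µM final for 1 h. Labelled DUBs were NeutrAvidin-enriched, digested with LysC and trypsin, and run by diaPASEF LC-MS/MS. Values are average log2 fragment/vehicle ratios by unpaired t-test on global-median-normalised Spectronaut quantities of proteins with ≥2 unique peptides.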

The next assay addresses T2, OTUD7B (UniProt Q6GQQ9).
T2 sequence (whole entry): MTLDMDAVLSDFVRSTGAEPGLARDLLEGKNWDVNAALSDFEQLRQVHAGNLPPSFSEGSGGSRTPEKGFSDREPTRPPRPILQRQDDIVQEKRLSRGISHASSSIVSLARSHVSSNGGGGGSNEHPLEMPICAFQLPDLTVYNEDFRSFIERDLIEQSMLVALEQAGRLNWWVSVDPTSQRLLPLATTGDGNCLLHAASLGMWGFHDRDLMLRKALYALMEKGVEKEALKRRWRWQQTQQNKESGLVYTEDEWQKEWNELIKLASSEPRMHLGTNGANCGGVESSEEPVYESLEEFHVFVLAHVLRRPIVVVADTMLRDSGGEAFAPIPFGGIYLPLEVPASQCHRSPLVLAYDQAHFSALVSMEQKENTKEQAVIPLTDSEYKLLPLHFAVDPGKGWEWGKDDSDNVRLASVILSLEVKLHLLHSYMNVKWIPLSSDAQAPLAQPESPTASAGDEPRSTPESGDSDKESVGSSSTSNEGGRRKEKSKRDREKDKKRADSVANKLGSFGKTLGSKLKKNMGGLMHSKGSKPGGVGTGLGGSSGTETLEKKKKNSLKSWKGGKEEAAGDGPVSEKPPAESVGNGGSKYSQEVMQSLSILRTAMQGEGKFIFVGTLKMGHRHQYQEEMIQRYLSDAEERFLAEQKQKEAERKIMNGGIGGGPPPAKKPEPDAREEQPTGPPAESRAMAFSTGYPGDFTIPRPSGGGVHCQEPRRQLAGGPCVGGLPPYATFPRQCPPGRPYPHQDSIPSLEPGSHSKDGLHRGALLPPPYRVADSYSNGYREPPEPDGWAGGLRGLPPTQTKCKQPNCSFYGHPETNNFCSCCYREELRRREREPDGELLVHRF
The method, boiled down:
as §1

For another assay, the target named is PRPF8 (UniProt Q6P2Q9). The method, boiled down:
as §1

The next assay addresses T3, PSMD7 (UniProt P51665).
T3 sequence (whole entry): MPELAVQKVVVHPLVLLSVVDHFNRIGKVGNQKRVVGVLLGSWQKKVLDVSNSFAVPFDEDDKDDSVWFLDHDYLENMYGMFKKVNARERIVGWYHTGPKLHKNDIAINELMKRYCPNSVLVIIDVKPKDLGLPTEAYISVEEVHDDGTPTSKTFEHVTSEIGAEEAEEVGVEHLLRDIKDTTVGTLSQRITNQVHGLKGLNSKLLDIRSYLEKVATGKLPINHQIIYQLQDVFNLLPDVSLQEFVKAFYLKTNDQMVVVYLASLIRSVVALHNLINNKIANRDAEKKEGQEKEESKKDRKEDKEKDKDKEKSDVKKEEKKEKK
An outline of the steps: as §1

A further assay addresses UCHL1 (UniProt P09936). An outline of the steps:
as §1

Another assay addresses T4, UCHL3 (UniProt P15374).
T4 sequence (whole entry): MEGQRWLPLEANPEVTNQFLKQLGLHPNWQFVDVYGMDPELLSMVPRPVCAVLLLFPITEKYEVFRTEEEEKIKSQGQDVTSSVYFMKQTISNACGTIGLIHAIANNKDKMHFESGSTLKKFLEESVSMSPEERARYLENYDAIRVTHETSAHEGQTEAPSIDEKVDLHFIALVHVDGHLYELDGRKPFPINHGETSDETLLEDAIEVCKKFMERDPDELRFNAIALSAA
An outline of the steps: as §1

The next assay has as its target T5, UCHL5 (UniProt Q9Y5K5).
T5 sequence (whole entry): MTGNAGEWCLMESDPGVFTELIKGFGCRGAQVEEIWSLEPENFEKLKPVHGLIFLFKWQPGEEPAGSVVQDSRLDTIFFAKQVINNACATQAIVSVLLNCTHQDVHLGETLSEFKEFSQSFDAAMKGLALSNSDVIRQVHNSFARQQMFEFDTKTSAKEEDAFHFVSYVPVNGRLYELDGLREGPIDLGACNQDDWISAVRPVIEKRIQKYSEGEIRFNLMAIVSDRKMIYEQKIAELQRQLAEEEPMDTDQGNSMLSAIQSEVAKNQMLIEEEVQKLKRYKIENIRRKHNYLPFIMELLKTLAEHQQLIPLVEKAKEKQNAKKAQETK
The method, boiled down: as §1

In another assay the target is USP10 (UniProt Q14694). An outline of the steps:
as §1

For a further assay, the target named is T6, USP15 (UniProt Q9Y4E8).
T6 sequence (whole entry): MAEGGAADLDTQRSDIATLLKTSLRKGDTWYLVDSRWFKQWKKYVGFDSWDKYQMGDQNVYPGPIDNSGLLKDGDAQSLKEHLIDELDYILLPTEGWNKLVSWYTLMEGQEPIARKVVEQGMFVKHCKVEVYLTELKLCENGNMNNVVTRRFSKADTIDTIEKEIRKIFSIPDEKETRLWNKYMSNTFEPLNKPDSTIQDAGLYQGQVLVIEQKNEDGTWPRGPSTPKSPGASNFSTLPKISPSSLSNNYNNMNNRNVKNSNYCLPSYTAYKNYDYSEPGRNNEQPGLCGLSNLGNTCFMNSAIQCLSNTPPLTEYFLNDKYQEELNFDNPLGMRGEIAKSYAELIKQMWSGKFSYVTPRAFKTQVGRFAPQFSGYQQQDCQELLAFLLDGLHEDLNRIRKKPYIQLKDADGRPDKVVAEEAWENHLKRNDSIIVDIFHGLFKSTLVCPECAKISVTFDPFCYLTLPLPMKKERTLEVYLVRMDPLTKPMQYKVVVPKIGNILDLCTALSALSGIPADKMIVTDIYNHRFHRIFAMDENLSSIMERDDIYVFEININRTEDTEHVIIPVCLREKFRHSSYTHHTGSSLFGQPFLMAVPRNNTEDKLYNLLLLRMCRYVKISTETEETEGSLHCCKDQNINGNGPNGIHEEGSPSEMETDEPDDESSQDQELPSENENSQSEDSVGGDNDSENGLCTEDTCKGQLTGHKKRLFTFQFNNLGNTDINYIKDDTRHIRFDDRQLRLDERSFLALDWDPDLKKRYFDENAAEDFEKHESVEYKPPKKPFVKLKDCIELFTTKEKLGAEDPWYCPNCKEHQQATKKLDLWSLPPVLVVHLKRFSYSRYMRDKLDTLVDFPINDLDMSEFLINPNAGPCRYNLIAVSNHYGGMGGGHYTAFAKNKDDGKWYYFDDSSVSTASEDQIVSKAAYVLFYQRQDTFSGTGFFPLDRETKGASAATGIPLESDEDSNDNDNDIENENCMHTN
The method, boiled down: as §1

Another assay has as its target USP16 (UniProt Q9Y5T5). The method, boiled down:
as §1

Molecules are shown by their SMILES. Unmarked numbers belong to inactive results.

Sequence of USP16 (Q9Y5T5 whole entry, looked up): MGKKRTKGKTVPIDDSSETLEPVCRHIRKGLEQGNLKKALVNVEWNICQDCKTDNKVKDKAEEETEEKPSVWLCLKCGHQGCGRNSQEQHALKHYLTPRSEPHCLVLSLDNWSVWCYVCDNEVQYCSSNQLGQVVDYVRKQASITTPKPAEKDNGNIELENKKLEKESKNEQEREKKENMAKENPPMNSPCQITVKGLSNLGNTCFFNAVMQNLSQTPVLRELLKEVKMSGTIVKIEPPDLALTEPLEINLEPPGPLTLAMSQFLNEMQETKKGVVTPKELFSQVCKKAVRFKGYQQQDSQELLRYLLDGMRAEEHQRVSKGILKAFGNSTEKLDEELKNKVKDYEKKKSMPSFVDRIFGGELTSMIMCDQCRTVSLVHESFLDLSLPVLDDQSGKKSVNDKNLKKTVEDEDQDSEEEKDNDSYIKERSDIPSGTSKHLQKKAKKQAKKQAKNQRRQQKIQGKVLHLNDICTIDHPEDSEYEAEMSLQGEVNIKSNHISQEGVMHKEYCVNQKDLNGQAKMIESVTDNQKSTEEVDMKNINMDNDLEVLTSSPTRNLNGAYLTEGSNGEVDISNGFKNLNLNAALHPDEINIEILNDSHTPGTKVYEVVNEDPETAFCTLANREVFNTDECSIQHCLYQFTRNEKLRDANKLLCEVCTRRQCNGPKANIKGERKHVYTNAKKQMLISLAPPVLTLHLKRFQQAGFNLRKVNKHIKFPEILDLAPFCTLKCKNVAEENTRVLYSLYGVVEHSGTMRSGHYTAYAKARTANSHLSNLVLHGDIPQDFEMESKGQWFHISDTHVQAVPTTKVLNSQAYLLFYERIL
Sequence of UCHL1 (P09936 whole entry, looked up): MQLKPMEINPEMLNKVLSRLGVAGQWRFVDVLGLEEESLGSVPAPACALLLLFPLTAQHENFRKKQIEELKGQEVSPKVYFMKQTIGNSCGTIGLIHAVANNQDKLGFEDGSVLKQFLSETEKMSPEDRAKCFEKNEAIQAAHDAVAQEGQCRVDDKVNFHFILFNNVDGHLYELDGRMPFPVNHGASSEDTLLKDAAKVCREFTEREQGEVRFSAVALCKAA
Sequence of USP10 (Q14694 whole entry): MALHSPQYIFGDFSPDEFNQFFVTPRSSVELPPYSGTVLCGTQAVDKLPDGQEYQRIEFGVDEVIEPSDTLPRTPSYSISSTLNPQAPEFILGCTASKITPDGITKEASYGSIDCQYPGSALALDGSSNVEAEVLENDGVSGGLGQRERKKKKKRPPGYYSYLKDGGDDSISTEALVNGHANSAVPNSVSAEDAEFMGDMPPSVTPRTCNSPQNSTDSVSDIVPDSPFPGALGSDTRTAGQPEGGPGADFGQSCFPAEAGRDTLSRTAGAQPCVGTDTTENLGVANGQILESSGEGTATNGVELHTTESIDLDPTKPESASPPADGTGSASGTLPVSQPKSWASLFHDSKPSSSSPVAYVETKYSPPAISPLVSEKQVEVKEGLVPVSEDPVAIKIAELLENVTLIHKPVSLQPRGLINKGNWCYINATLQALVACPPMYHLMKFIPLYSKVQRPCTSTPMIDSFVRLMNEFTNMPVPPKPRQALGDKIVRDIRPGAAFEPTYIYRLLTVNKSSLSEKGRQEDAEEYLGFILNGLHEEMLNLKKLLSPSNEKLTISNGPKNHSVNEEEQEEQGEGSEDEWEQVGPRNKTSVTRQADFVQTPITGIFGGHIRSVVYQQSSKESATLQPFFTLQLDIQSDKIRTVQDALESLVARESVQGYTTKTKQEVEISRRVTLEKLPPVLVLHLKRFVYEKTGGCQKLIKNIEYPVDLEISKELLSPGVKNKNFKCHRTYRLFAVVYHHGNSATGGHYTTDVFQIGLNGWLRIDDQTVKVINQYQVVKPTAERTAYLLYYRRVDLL

Regarding `O=C(CCl)N1CCN(C(=O)N2CCCCC2)CC1`, the “log2 ratio of Biotin-Ahx-Ub-VS probe labelling” value in the assay with OTUD6B was -1.28 (active); with OTUD7B, -1.17 (active); with PRPF8 it was -0.0826; with PSMD7, -0.335; in the assay with UCHL1, -2.3 (active); with UCHL3, -0.528. In addition, the “log2 ratio of Biotin-Ahx-Ub-VS probe labelling” value with UCHL5 was -0.96; with USP10 it was -0.21; with USP15, -0.839; with USP16, 0.0515.
